One test deals with T1, Aspartate--tRNA(Asp/Asn) ligase (Mycobacterium tuberculosis (strain ATCC 25618 / H37Rv)) (UniProt P9WFW3).
T1 sequence (whole entry): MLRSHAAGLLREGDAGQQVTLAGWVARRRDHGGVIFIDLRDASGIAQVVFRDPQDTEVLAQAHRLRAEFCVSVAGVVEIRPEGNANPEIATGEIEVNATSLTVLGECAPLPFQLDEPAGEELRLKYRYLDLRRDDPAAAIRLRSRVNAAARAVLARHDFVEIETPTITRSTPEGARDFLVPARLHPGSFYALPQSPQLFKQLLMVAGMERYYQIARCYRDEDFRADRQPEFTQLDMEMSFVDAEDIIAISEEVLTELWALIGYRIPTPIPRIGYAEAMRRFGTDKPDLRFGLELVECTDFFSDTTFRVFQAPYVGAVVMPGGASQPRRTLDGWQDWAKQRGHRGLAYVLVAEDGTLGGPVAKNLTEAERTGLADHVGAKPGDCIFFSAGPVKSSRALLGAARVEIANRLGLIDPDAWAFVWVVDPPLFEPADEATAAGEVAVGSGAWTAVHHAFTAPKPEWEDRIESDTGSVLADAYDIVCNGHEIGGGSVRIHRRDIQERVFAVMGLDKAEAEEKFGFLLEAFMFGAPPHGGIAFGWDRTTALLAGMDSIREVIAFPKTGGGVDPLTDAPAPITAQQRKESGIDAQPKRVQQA
Put plainly: Assay for Asp RNA synthetase-1 from Mycobacterium tuberculosis. Type of test: functional. Also on record: scale not given: direction of the effect not stated beside the values. The following applies: 30 µM.
On to `CCOC1COC2(CCN(Cc3cccc(F)c3)CC2)C1` (stereo not given), for which the Percent Effect is -3.19%.

For `Cc1cc(C2CCCN(C(=O)CN3CCN(C)CC3)C2)n[nH]1` (stereo not given), the Percent Effect was -0.728%.

With `CCCn1ccc(C(=O)N2CCOC(c3nc(-c4cccs4)no3)C2)n1` (stereo not given), the Percent Effect worked out at 0.28%.

With `CC(=O)Nc1ccc(CNC2CC(=O)N(Cc3cccc(F)c3)C2)cc1` (stereo not given), the Percent Effect was -2.06%.

Turning to `CC(C)c1ccc(OCn2ccc(C(=O)N3CCCC3)n2)cc1`, the Percent Effect came out at 5.38%.

Consider `CC(C)Nc1ncnc2c1CCN(C(=O)Cc1ccccn1)CC2`, for which the Percent Effect was determined as 3.17%.

For `c1ccc(CNC2CCc3ncnn3C2)nc1` (stereo not given), the Percent Effect is -0.856%.

As for `O=c1[nH][nH]cc1-c1ccnc(NCCN2CCCC2)n1`, the Percent Effect came out at 5.51%.

For `CC1CCCCN1C(=O)CN1CCN(c2ccc3nncn3n2)CC1` (stereo not given), the Percent Effect came to 0.945%.

`O=S(=O)(c1ccccc1)N1CCCCC1c1cc[nH]n1` (stereo not given): the Percent Effect turned out to be 4.1%.

As to `O=S1(=O)N=C(SCc2ccc(Cl)cc2)Nc2ccc(F)cc21`, the Percent Effect was -0.189%.

Consider `CC(=O)c1cn(CCC(=O)NCCC(=O)O)c2ccccc12`, for which the Percent Effect is -4.27%.

Consider `Cc1cc(S(=O)(=O)N2CCC(S(C)(=O)=O)CC2)ccc1F`, for which the Percent Effect was 1.15%.

`Cc1occc1C(=O)N1CCCC2(CCN(CCN3CCCC3)C2=O)C1` (stereo not given): the Percent Effect was determined as 1.84%.

Regarding `C[C@H]1CN(Cc2cnn(C)c2)C[C@@]12CCN(Cc1cccnc1)C2=O`, the Percent Effect was -2.89%.

Turning to `Cc1ccc2cnn(CCC(=O)NCc3c(C)nn(C)c3C)c2c1`, the Percent Effect turned out to be 8.17%.

As for `O=S(=O)(Cc1ccccc1)NCc1ccco1`, the Percent Effect was -3.04%.

On to `CN(CCC(F)(F)F)C(=O)[C@H]1CSCN1C(=O)OC(C)(C)C`, for which the Percent Effect is -5.95%.

Take `COCC(=O)N1CC[C@@H]2O[C@H](COCc3ccncc3)CC[C@@H]21`: the Percent Effect was found to be 4.14%.

In the case of `CC1CN(CC(=O)Nc2nncs2)CCN1c1nccs1` (stereo not given), the Percent Effect was 4.78%.

Regarding `NCc1cnn(-c2ccccc2C(=O)NCCCn2ccnc2)c1`, the Percent Effect is 0.581%.

As for `O=C(Cc1ccccc1)N1CCC2(CC(=O)N(c3cccc(F)c3)C2)C1` (stereo not given), the Percent Effect was -1.85%.

For the compound `CCc1ccc(C(=O)NC2CCN(c3cnn(C)c3)C2=O)o1` (stereo not given), the Percent Effect stood at 3.57%.

In the case of `CC(C)COC(C)C(=O)N1CCN(S(C)(=O)=O)CC1` (stereo not given), the Percent Effect was -6.93%.

In the case of `CCc1nnc2n1CCN(C(=O)c1cnc3ccccc3n1)C2`, the Percent Effect is -4.57%.

As for `CS(=O)(=O)NCCCNC(=O)c1cccc(-n2cccc2)c1`, the Percent Effect was -2.88%.

For `Cc1cccnc1CNCC1(O)CCCN(CC2CCCCC2)C1=O` (stereo not given), the Percent Effect was -2.28%.

In the case of `COC[C@@]12CCO[C@@H]1CCN(C(=O)Cc1ccccc1F)C2`, the Percent Effect is -2.8%.

On to `CCC(NC(=O)CC(F)(F)F)c1ccccc1OCC(=O)N1CCCC1` (stereo not given), for which the Percent Effect was 0.767%.

As to `Cn1ccnc1CN1CC[C@@H](NS(C)(=O)=O)[C@@H]1Cc1cccnc1`, the Percent Effect was -0.168%.

Consider `Cc1nc(C(C)(C)NC(=O)Nc2cccc(C#N)c2)no1`, for which the Percent Effect is -0.287%.

As to `Cc1cc(C)n(CC2CCCN2C(=O)CCCNc2ncccn2)n1` (stereo not given), the Percent Effect was -2.92%.

With `CSCc1cccc(S(=O)(=O)N2CCSCC2)c1`, the Percent Effect is 0.639%.

For `COc1ccc(OC)c(C2C3=C(COC3=O)Nc3[nH]nc(C)c32)c1` (stereo not given), the Percent Effect is -2.76%.

For the compound `COc1cc(CNCc2c(C)nn(C)c2N(C)C)ccc1C`, the Percent Effect was -3.09%.

For the compound `Cc1ccc(N2CC3(CCN(c4nccs4)C3)C2)nn1`, the Percent Effect was -3.76%.

As to `CCOCC1CN(Cc2ccoc2)Cc2nn(CC3CC3)cc21` (stereo not given), the Percent Effect was determined as 6.32%.

As to `O=C(O)C1(Cc2cc(-c3ccc(F)cc3F)no2)CCOCC1`, the Percent Effect is 0.819%.

`Cc1nn(CC(=O)N2CCCCC2Cn2cccn2)c(C)c1Cl` (stereo not given): the Percent Effect is -0.127%.

Take `CN(C)CC1CN(CCOc2cccc(C#N)c2)CCO1` (stereo not given): the Percent Effect was -0.815%.

The target of a further test is Shiga toxin 2 (Escherichia coli O157:H7) (UniProt P09385+P09386). Put plainly: E. coli 0.157:H7 Shiga Toxin SOP - stx2 screening assay. Type of test: functional. The arrangement: scale not given: direction of the effect not stated beside the values. The following applies: 30 µM.
`CCOC1COC2(CCN(Cc3cccc(F)c3)CC2)C1` (stereo not given): the Percent Effect is -3.58%.

`Cc1cc(C2CCCN(C(=O)CN3CCN(C)CC3)C2)n[nH]1` (stereo not given): the Percent Effect came out at 13.2%.

For `CCCn1ccc(C(=O)N2CCOC(c3nc(-c4cccs4)no3)C2)n1` (stereo not given), the Percent Effect is -0.831%.

In the case of `CC(=O)Nc1ccc(CNC2CC(=O)N(Cc3cccc(F)c3)C2)cc1` (stereo not given), the Percent Effect is -10.3%.

On to `CC(C)c1ccc(OCn2ccc(C(=O)N3CCCC3)n2)cc1`, for which the Percent Effect was -13.8%.

For `CC(C)Nc1ncnc2c1CCN(C(=O)Cc1ccccn1)CC2`, the Percent Effect is -44.7%.

As for `c1ccc(CNC2CCc3ncnn3C2)nc1` (stereo not given), the Percent Effect is -65.4%.

With `O=c1[nH][nH]cc1-c1ccnc(NCCN2CCCC2)n1`, the Percent Effect was -68.3%.

For `CC1CCCCN1C(=O)CN1CCN(c2ccc3nncn3n2)CC1` (stereo not given), the Percent Effect was -8.03%.

Consider `O=S(=O)(c1ccccc1)N1CCCCC1c1cc[nH]n1` (stereo not given), for which the Percent Effect was 62%.

For the compound `O=S1(=O)N=C(SCc2ccc(Cl)cc2)Nc2ccc(F)cc21`, the Percent Effect is -5.93%.

As to `CC(=O)c1cn(CCC(=O)NCCC(=O)O)c2ccccc12`, the Percent Effect was -25.1%.

Take `Cc1cc(S(=O)(=O)N2CCC(S(C)(=O)=O)CC2)ccc1F`: the Percent Effect is -4.34%.

For `Cc1occc1C(=O)N1CCCC2(CCN(CCN3CCCC3)C2=O)C1` (stereo not given), the Percent Effect was -29.2%.

Take `C[C@H]1CN(Cc2cnn(C)c2)C[C@@]12CCN(Cc1cccnc1)C2=O`: the Percent Effect is -10.2%.

`Cc1ccc2cnn(CCC(=O)NCc3c(C)nn(C)c3C)c2c1`: the Percent Effect was -18.4%.

With `O=S(=O)(Cc1ccccc1)NCc1ccco1`, the Percent Effect came to 4.92%.

Regarding `CN(CCC(F)(F)F)C(=O)[C@H]1CSCN1C(=O)OC(C)(C)C`, the Percent Effect was -17.7%.

Turning to `COCC(=O)N1CC[C@@H]2O[C@H](COCc3ccncc3)CC[C@@H]21`, the Percent Effect was -2.38%.

In the case of `CC1CN(CC(=O)Nc2nncs2)CCN1c1nccs1` (stereo not given), the Percent Effect is 27.5%.

Regarding `NCc1cnn(-c2ccccc2C(=O)NCCCn2ccnc2)c1`, the Percent Effect came out at 10.4%.

On to `O=C(Cc1ccccc1)N1CCC2(CC(=O)N(c3cccc(F)c3)C2)C1` (stereo not given), for which the Percent Effect came to 10.2%.

Take `CCc1ccc(C(=O)NC2CCN(c3cnn(C)c3)C2=O)o1` (stereo not given): the Percent Effect was -7.19%.

With `CC(C)COC(C)C(=O)N1CCN(S(C)(=O)=O)CC1` (stereo not given), the Percent Effect was -2.13%.

`CCc1nnc2n1CCN(C(=O)c1cnc3ccccc3n1)C2`: the Percent Effect turned out to be 0.361%.

In the case of `CS(=O)(=O)NCCCNC(=O)c1cccc(-n2cccc2)c1`, the Percent Effect is -28.3%.

For the compound `Cc1cccnc1CNCC1(O)CCCN(CC2CCCCC2)C1=O` (stereo not given), the Percent Effect was found to be 13.1%.

Consider `COC[C@@]12CCO[C@@H]1CCN(C(=O)Cc1ccccc1F)C2`, for which the Percent Effect was -1.69%.

Consider `CCC(NC(=O)CC(F)(F)F)c1ccccc1OCC(=O)N1CCCC1` (stereo not given), for which the Percent Effect was -16.8%.

Regarding `Cn1ccnc1CN1CC[C@@H](NS(C)(=O)=O)[C@@H]1Cc1cccnc1`, the Percent Effect was -4.31%.

Consider `Cc1nc(C(C)(C)NC(=O)Nc2cccc(C#N)c2)no1`, for which the Percent Effect was -19.6%.

As for `Cc1cc(C)n(CC2CCCN2C(=O)CCCNc2ncccn2)n1` (stereo not given), the Percent Effect is 26.1%.

In the case of `CSCc1cccc(S(=O)(=O)N2CCSCC2)c1`, the Percent Effect was 0.0259%.

In the case of `COc1ccc(OC)c(C2C3=C(COC3=O)Nc3[nH]nc(C)c32)c1` (stereo not given), the Percent Effect was -22.3%.

On to `COc1cc(CNCc2c(C)nn(C)c2N(C)C)ccc1C`, for which the Percent Effect is 9.03%.

With `Cc1ccc(N2CC3(CCN(c4nccs4)C3)C2)nn1`, the Percent Effect was -64.2%.

On to `CCOCC1CN(Cc2ccoc2)Cc2nn(CC3CC3)cc21` (stereo not given), for which the Percent Effect is -16.8%.

Take `O=C(O)C1(Cc2cc(-c3ccc(F)cc3F)no2)CCOCC1`: the Percent Effect was -13.5%.

Take `Cc1nn(CC(=O)N2CCCCC2Cn2cccn2)c(C)c1Cl` (stereo not given): the Percent Effect is -13.2%.

Take `CN(C)CC1CN(CCOc2cccc(C#N)c2)CCO1` (stereo not given): the Percent Effect is 15.6%.

Values taken from ChEMBL document CHEMBL3988442, “University of Dundee, Small-Polar-MMV Screening Library” (2021).
